The values that follow come from the supplement of paper PMC6522484.

± gives the standard deviation of the averaged measurements.

The assay concerns DLD1. In words: cell viability (CellTiter-Glo) relative to plate median (fraction of plate median); higher = more viable cells. The note with it: 10 µM; treatment time 24 h; reporter: 7TFP. A digest of the protocol: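 Colorectal cancer cells expressing a stably transduced lentiviral TCF/Wnt firefly luciferase reporter were treated in 384-well plates with kinase inhibitor library compounds at a final 10 µM for 24 h. Firefly luciferase or CellTiterGlo luminescence was then read on parallel plates. Well signals were normalised to the plate median (webcellHTS2, additive, no log transformation) and averaged over two independent replicates.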
In general terms: Cellular ATP, detected with luciferase, serves as a proxy for viable cell number.
For the molecule `CC(C)(C)c1cc(/C=C(\C#N)C(N)=S)cc(C(C)(C)C)c1O` [Tyrphostin AG 879 (AG 879)], the cell viability is 0.851 ± 0.1.
As to `C=CC(=O)Nc1cc2c(Nc3ccc(F)c(Cl)c3)ncnc2cc1OCCCN1CCOCC1` [CI-1033 (Canertinib)], the cell viability came to 0.868 ± 0.016.
With `NCC(=O)Nc1ccc(-n2nc(C(F)(F)F)cc2-c2ccc3c(ccc4ccccc43)c2)cc1` the figure was 0.883 ± 0.098; with `COc1ccc(-c2cc3c(C)nc(N)nc3n([C@H]3CC[C@H](OCCO)CC3)c2=O)cn1`, 0.889 ± 0.028; with `Clc1ccc(C2(c3ccc(-c4cn[nH]c4)cc3)CCNCC2)cc1`, 1.01 ± 0.025.
The molecule `C[S+]([O-])c1ccc(-c2nc(-c3ccc(F)cc3)c(-c3ccncc3)[nH]2)cc1` (stereo unspecified) had a cell viability of 0.99 ± 0.099.
As to `C=CC(=O)Nc1ccc2ncnc(Nc3ccc(OCc4cccc(F)c4)c(Cl)c3)c2c1`, the cell viability came to 1.02 ± 0.03.
As to `CCn1nnc2c(N3CCOCC3)nc(-c3ccc(NC(=O)Nc4ccc(C(=O)N5CCN(C)CC5)cc4)cc3)nc21`, the cell viability is 1.21 ± 0.16.
In turn, `O=c1cc(N2CCOCC2)oc2c(-c3cccc4c3sc3ccccc34)cccc12` gave a cell viability of 1.01 ± 0.083.
Regarding `Cc1cnc(Nc2ccc(N3CCN(C)CC3)cc2)nc1Nc1cccc(S(=O)(=O)NC(C)(C)C)c1`, the cell viability was determined as 0.833 ± 0.04.
In the case of `COc1ccc(S(=O)(=O)N(C(C)=O)c2ccccc2/C=C/c2cc[n+]([O-])cc2)cc1`, the cell viability was determined as 0.982 ± 0.14.
The figure for `COc1cc2ncnc(Nc3ccc(F)c(Cl)c3)c2cc1OCCCN1CCOCC1` [Gefitinib (Iressa)] is 0.913 ± 0.069.
In turn, `CN1CCN(c2cccc(Nc3nc4c(-c5ccc(S(C)(=O)=O)cc5)cccn4n3)c2)CC1` displayed a cell viability of 0.927 ± 0.013.
With `CC(=O)Nc1nc(C)c(-c2ccc(Cl)c(S(=O)(=O)NCCO)c2)s1` the figure was 0.939 ± 0.13.
With `CCC[C@H](NC(=O)/C(C#N)=C/c1cccc(Br)n1)c1ccccc1` the figure was 0.421 ± 0.17.
The molecule `CCS(=O)(=O)c1cccc(-c2cc(C(=O)NC3CCN(C)CC3)c(C)c3[nH]c4ncc(C)cc4c23)c1` gave a cell viability of 1.06 ± 0.071.
The figure for `CC(C)n1nc(-c2ccc3oc(N)nc3c2)c2c(N)ncnc21` is 0.832 ± 0.15; for `COc1cc2c(N3CCN(C(=O)Nc4ccc(OC(C)C)cc4)CC3)ncnc2cc1OCCCN1CCCCC1` [Tandutinib (MLN518)] it is 1.09 ± 0.05; for `O=C1NC(=O)C(c2ccccc2[N+](=O)[O-])=C1Nc1ccc(O)c(Cl)c1` it is 1.13 ± 0.2.
`COc1cccc(-c2cc(=O)c3ccccc3o2)c1N` displayed a cell viability of 1.24 ± 0.085.
With `Cc1ccc(NC(=O)c2ccc(CN3CCN(C)CC3)cc2)cc1Nc1nccc(-c2cccnc2)n1` [Imatinib (Gleevec)] the figure was 1.05 ± 0.099.
With `COc1cc2c(Nc3ccc(NC(=O)c4ccccc4)cc3)ncnc2cc1OCCCN1CCOCC1` the figure was 0.8075 ± 0.005; with `CC(C)CC(=O)Nc1n[nH]c2c1CN(C(=O)C1CCN(C)CC1)C2(C)C`, 1.07 ± 0.028; with `CNC(=O)Nc1ccc(-c2nc(N3CC4CCC(C3)O4)c3cnn(C4CCC5(CC4)OCCO5)c3n2)cc1`, 0.902 ± 0.088.
`CCOc1cc2ncc(C#N)c(Nc3ccc(OCc4ccccn4)c(Cl)c3)c2cc1NC(=O)/C=C/CN(C)C` [Neratinib (HKI-272)]: the cell viability was determined as 0.817 ± 0.03.
The figure for `N#CCNC(=O)c1ccc(-c2ccnc(Nc3ccc(N4CCOCC4)cc3)n2)cc1` is 1.06 ± 0.014; for `Cc1ncc(-c2ccnc(Nc3ccc(S(C)(=O)=O)cc3)n2)n1C(C)C` it is 1.25 ± 0.16.
The figure for `O=C(O)c1ccc2c(c1)nc(Nc1cccc(Cl)c1)c1ccncc12` [cx-4945 (Silmitasertib)] is 1 ± 0.057.
With `CC(=O)Nc1cccc(-n2c(=O)n(C3CC3)c(=O)c3c(Nc4ccc(I)cc4F)n(C)c(=O)c(C)c32)c1` the figure was 1.33 ± 0.057.
`Nc1ncnc2c1c(-c1cccc(OCc3ccccc3)c1)cn2C1CC(CN2CCCC2)C1` (stereo unspecified) showed a cell viability of 0.77 ± 0.15.
In turn, `COc1cc2c(Oc3ccc(NC(=O)C4(C(=O)Nc5ccc(F)cc5)CC4)cc3F)ccnc2cc1OCCCN1CCOCC1` showed a cell viability of 0.845 ± 0.044.
The figure for `CCN1CCN(c2ccc(Nc3cc(N(C)C(=O)Nc4c(Cl)c(OC)cc(OC)c4Cl)ncn3)cc2)CC1` is 1.36 ± 0.18; for `Cc1[nH]c(/C=C2\C(=O)Nc3ccccc32)c(C)c1CCC(=O)O` it is 0.941 ± 0.028.
Molecule `CN1CCN(c2ccc3nc(-c4c(N)c5c(F)cccc5[nH]c4=O)[nH]c3c2)CC1` [Dovitinib Dilactic acid (TKI258 Dilactic acid)] yielded a cell viability of 0.857 ± 0.19.
The figure for `Cc1[nH]c(/C=C2\C(=O)Nc3ccc(S(=O)(=O)Cc4c(Cl)cccc4Cl)cc32)c(C)c1C(=O)N1CCC[C@@H]1CN1CCCC1` is 0.691 ± 0.27; for `COc1cc(Nc2ncc(F)c(Nc3ccc4c(n3)NC(=O)C(C)(C)O4)n2)cc(OC)c1OC` [R406(free base)] it is 1.2 ± 0.18.
